# According to PubChem BioAssay (NCATS):
# Inconclusive results are not listed. Unmarked numbers belong to inactive results. Calls follow the shape of the dose curve; as a rule, active = well fitted cell-killing curve with a large enough effect in the repeat runs; inconclusive = weak or mixed curves; inactive = flat fitted curve, though single readings scatter.
# Assay: qHTS assay for small molecule agonists of the antioxidant response element (ARE) signaling pathway measured by Nrf2-dependant transcriptional activity - cell viability counter screen (AID 720653)
# Conditions: ARE-bla HepG2 viability, CellTiter-Glo ATP luminescence, 16 h; max response: stronger effect = lower value
# From the text: National Center for Advancing Translational Sciences [NCATS] NIH Chemical Genomics Center [NCGC] U.S. Environmental Protection Agency [EPA] National Institutes of Environmental Health Sciences [NIEHS] National Toxicology Program [NTP] Assay Overview: Oxidative stress has been implicated in the pathogenesis of a variety of diseases ranging from cancer to neurodegeneration. The antioxidant response element (ARE) signaling pathway plays an important role in the amelioration of oxidative stress. The CellSensor ARE-bla HepG2 cell line (Invitrogen) can be used for analyzing the Nrf2/antioxidant response signaling pathway. Nrf2 (NF-E2-related factor 2) and Nrf1 are transcription factors that bind to AREs and activate these genes. The CellSensor ARE-bla HepG2 cell line contains a beta-lactamase reporter gene under control of the Antioxidant Response Element (ARE) stably integrated into HepG2 cells. The activation of the report gene under culture conditions can be detected by fluorescence intensity. The cytotoxicity of the compounds against the ARE-bla HepG2 cell line was quantified by measuring the intracellular ATP content.
# Assay Protocol Summary: ARE-bla HepG2 cells were dispensed at 2,000 cells/5 ul/well in 1536-well black wall/clear bottom plates using a Multidrop Combi (ThermoFisher Scientific, Waltham, MA) dispenser. After the assay plates were incubated at 37C/5% CO2 for 5 hrs, 23 nL of compounds dissolved in DMSO, positive controls or DMSO only was transferred to the assay plate by a pintool work station (Kalypsys, San Diego, CA). The plates were incubated at 37C/5% CO2 for 16 hrs. After 1 uL of LiveBLAzer B/G FRET substrate was added using a Flying Reagent Dispenser (FRD) (Aurora Discovery, San Diego, CA), the assay plates were incubated at room temperature for 2 hrs. The fluorescence intensity was measured by an Envision (PerkinElmer, Shelton, CT) plate reader. Cell viability using CellTiter Glo viability assay (Promega, Madison, WI) was also measured by adding 4 ul/well of CellTiter-Glo reagent into the same assay plate using a FRD. After 30 min incubation at room temperature, the luminescence intensity in the plates was measured using a ViewLux (PerkinElmer) plate reader.
# % is scaled to controls: 0 for no effect and ±100 for the full control effect.
row,SMILES,max response [%]
1,CCCCCCCCC(=O)O,-7.02
2,O=C(c1ccc(Cl)cc1)c1ccc(Cl)cc1,-5.32
3,CCCCCCCCCCCCN,-1.6
4,OCCOCCOCCOCCO,2.46
5,CCCCOCCOCCOC(C)=O,-1.74
6,CCCCCCCCCCCCCCCCCC#N,11.9
7,Cl[Si](Cl)(Cl)c1ccccc1,-8.94
8,CN(C)Cc1cc(CN(C)C)c(O)c(CN(C)C)c1,-15.7
9,CCCCCCC(O)CCCCCCCCCCC(=O)O (stereo not given),-0.036
10,CCOCCOCCOCC,-4.14
11,Cc1ccc(N)c(S(=O)(=O)O)c1,-14.4
12,Cc1ccc(C(C)(C)C)c(O)c1,6.52
13,CCCC/C=C/CCCCO,0.665
14,C/C(=C\C(C)CC(C)CC(C)C)C1CC(=O)OC1=O (stereo not given),-17.9
15,CCCCCCCCCCCCCO,-9.94
16,CCCCCCCCCCCC[N+](C)(C)C,-23.2
17,C=C[Si](OCCOC)(OCCOC)OCCOC,15.4
18,CCOC(=O)C1=NN(c2ccc(Cl)cc2Cl)C(C)(C(=O)OCC)C1 (stereo not given),0.425
19,O=C(O)c1ccc(C(=O)O)c(C(=O)O)c1,-4.75
20,CN(C)CCOCCN(C)C,-2.1

row,SMILES,max response [%]
1,C=Cc1ccc(P(c2ccccc2)c2ccccc2)cc1,-10.4
2,CCCCCCCC1CCC(=O)O1 (stereo not given),-3.73
3,CC(C)CC(C)(O)C#CC(C)(O)CC(C)C (stereo not given),-3.69
4,O=C(OCC1CCC2OC2C1)C1CCC2OC2C1 (stereo not given),-4.32
5,CCOCCOCCOC(C)=O,2.87
6,CCCCCCCC/C=C\CCCCCCCCO,-1.08
7,CCCCC/C=C\C/C=C\CCCCCCCC(=O)OC,-4.45
8,O=C=NCCCCCCN=C=O,-0.323
9,CCC(C)(C)C1CCC(O)CC1 (stereo not given),-8.65
10,C=C(C)C(=O)OCCC[Si](OC)(OC)OC,-0.904
11,CCCCCCCCCCCC(=O)N(C)CC(=O)O,19.7
12,Cc1ccc(Cl)cc1Cl,7.57
13,Fc1ccc(Br)cc1,-9.66
14,OC1CCCCCCCCCCC1,3.88
15,C/C=C/C=C/CCCCCCCO,-8.82
16,C[Si]1(C)O[Si](C)(C)O[Si](C)(C)O[Si](C)(C)O1,2.58
17,CC1(C)CC(OC(=O)CCCCCCCCC(=O)OC2CC(C)(C)NC(C)(C)C2)CC(C)(C)N1,-3.17
18,CCc1c(C(=O)O)c(=O)cnn1-c1ccc(Cl)cc1,-3.97
19,CCCCN(CCCC)CCCCCCN(CCCC)CCCC,-9.43
20,CC/C=C\CCOC(=O)c1ccccc1O,6.72
